Common to all, as to assay: DAPPL (digital affinity profiling via proximity ligation, sequencing); 10 mM Tris-HCl pH 7.5, 50 mM NaCl, 1 mM DTT, 4% glycerol, room temperature, 30 min; GST-TFs on glutathione beads, 16-mer random dsDNA library, 0.1% formaldehyde crosslink after washing; high values mean tight binding
In experiment [1] the target is T1, FLI1 (Homo sapiens, UniProt Q01543 1-452).
T1 sequence: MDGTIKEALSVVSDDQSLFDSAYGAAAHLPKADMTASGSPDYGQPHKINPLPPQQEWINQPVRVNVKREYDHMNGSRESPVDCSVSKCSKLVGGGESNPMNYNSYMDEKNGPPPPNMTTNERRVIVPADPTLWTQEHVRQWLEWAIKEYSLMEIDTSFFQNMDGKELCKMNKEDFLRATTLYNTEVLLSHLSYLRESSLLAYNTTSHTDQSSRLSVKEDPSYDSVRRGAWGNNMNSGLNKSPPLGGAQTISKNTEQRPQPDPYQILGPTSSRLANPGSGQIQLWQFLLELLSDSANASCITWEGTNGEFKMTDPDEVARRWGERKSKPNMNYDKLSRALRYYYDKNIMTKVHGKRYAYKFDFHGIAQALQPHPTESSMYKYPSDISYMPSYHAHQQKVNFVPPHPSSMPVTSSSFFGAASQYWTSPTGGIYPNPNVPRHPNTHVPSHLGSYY
The settings on record: protein: recombinant; tags: N-terminal GST; dsDNA, one strand shown. In a few lines: (§1)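 Sequencing on an Illumina NextSeq500 followed washing, crosslinking with 0.1% formaldehyde, proximity ligation (BsaI/T4 ligase, 1 h, 37 °C) and PCR amplification of pools that had been incubated for 30 min at room temperature with 200 nmole of a random double-stranded 16-mer DNA library in Tris/NaCl/DTT/glycerol buffer. Each pool held DNA-barcoded human transcription factors, expressed in yeast as GST fusions and captured on glutathione beads, plus a tag-only sample. Binding signal is a hexamer's read frequency for a factor divided by its frequency in the tag-only sample.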

Experiment [2] deals with T2, ELK1 (Homo sapiens, UniProt P19419 1-428).
T2 sequence: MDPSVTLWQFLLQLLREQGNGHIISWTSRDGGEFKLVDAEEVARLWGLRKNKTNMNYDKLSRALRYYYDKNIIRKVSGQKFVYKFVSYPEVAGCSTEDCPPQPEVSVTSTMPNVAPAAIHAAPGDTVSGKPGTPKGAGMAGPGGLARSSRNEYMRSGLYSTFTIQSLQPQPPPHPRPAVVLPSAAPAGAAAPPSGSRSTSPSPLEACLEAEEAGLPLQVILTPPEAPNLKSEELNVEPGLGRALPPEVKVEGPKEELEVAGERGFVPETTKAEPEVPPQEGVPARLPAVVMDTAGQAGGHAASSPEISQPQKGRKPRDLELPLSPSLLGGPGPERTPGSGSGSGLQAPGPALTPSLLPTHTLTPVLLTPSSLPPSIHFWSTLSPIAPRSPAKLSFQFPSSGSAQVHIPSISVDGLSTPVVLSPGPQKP
To be noted: protein: recombinant; tags: N-terminal GST; dsDNA, one strand shown. In a few lines:
as §1

Experiment [3] deals with T3, GABPA (Homo sapiens, UniProt Q06546 1-454).
T3 sequence: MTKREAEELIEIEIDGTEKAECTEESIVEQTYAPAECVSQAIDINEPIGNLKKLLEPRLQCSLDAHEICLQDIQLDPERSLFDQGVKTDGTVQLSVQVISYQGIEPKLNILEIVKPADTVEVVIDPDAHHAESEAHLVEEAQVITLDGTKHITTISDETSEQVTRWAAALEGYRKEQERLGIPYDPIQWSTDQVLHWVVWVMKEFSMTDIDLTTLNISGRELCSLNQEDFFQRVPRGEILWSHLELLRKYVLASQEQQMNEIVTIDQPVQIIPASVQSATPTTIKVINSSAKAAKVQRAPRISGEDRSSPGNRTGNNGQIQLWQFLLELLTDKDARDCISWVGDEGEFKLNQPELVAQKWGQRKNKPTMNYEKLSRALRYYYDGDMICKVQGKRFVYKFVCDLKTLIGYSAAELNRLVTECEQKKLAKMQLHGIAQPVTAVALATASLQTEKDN
To be noted: protein: recombinant; tags: N-terminal GST; dsDNA, one strand shown. In a few lines:
as §1

Experiment [4] deals with T4, ERG (Homo sapiens, UniProt P11308 1-479).
T4 sequence: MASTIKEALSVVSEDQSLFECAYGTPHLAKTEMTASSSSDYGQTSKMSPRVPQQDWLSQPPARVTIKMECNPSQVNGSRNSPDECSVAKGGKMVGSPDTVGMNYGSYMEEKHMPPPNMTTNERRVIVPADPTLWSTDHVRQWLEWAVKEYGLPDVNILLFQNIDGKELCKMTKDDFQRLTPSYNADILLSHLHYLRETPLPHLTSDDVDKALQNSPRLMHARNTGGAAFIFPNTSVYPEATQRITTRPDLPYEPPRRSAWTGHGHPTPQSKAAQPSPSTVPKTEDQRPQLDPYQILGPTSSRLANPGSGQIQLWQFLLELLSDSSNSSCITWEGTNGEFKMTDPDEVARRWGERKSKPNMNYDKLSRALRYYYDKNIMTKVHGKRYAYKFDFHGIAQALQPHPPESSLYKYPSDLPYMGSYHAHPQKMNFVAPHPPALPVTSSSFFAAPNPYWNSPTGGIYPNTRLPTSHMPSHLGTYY
The settings on record: protein: recombinant; tags: N-terminal GST; dsDNA, one strand shown. In a few lines: as §1

Experiment [5] addresses ELF1 (Homo sapiens, UniProt P32519 1-619). The settings on record: protein: recombinant; tags: N-terminal GST; dsDNA, one strand shown. In a few lines: as §1
The target in experiment [6] is T5, EHF (Homo sapiens, UniProt Q9NZC4 1-300).
T5 sequence: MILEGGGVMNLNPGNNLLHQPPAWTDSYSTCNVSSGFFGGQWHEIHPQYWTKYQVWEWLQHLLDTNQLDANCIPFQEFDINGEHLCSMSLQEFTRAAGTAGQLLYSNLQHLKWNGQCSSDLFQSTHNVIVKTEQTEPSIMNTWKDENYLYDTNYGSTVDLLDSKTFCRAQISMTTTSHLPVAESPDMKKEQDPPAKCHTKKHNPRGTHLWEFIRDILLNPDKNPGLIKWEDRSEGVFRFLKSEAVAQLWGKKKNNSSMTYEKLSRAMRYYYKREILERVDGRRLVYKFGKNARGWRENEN
The settings on record: protein: recombinant; tags: N-terminal GST; dsDNA, one strand shown. The gist of the method: as §1

Experiment [7] addresses SPI1 (Homo sapiens, UniProt P17947 1-270). To be noted: protein: recombinant; tags: N-terminal GST; dsDNA, one strand shown. The gist of the method:
as §1

For experiment [8], the target named is SPIB (Homo sapiens, UniProt Q01892 1-262). The settings on record: protein: recombinant; tags: N-terminal GST; dsDNA, one strand shown. The gist of the method: as §1
The target of experiment [9] is T6, FEV (Homo sapiens, UniProt Q99581 1-238).
T6 sequence: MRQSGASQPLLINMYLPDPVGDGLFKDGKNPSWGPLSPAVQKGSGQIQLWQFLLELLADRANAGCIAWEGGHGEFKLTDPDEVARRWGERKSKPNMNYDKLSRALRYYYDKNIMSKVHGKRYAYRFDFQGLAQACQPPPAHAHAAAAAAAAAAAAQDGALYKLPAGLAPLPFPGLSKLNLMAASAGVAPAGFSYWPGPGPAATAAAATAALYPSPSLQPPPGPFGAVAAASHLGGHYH
The settings on record: protein: recombinant; tags: N-terminal GST; dsDNA, one strand shown. In a few lines:
as §1

Experiment [10] concerns the target ETV5 (Homo sapiens, UniProt P41161 1-510). To be noted: protein: recombinant; tags: N-terminal GST; dsDNA, one strand shown. The gist of the method:
as §1

The target in experiment [11] is HSF1 (Homo sapiens, UniProt Q00613 1-529). To be noted: protein: recombinant; tags: N-terminal GST; chain copies: 3; dsDNA, one strand shown. In a few lines:
as §1

Experiment [12] has as its target T7, SPIC (Homo sapiens, UniProt Q8N5J4 1-248).
T7 sequence: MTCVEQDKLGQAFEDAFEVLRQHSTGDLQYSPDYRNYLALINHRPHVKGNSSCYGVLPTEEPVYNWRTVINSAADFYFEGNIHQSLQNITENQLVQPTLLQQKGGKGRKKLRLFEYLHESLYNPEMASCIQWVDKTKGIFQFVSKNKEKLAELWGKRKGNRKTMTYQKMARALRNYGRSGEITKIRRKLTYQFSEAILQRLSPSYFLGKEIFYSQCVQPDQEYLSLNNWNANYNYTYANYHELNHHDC
To be noted: protein: recombinant; tags: N-terminal GST; dsDNA, one strand shown. In a few lines:
as §1

Experiment [13] has as its target ELF4 (Homo sapiens, UniProt Q99607 1-663). To be noted: protein: recombinant; tags: N-terminal GST; dsDNA, one strand shown. The gist of the method:
as §1

Experiment [14] concerns the target T8, ELK4 (Homo sapiens, UniProt P28324-2 1-405).
T8 sequence: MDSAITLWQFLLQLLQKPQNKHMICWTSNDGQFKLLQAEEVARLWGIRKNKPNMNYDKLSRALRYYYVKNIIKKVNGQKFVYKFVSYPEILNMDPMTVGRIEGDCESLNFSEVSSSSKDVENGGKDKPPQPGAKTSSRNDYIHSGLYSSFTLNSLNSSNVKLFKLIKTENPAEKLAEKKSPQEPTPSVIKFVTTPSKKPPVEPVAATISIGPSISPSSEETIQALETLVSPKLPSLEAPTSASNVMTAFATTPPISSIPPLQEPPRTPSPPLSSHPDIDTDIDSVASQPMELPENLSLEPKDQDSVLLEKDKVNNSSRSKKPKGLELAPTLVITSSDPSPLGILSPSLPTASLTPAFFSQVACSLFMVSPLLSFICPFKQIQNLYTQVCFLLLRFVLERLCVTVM
The settings on record: protein: recombinant; tags: N-terminal GST; dsDNA, one strand shown. In a few lines:
as §1

Experiment [15] has as its target T9, ETV2 (Homo sapiens, UniProt O00321 1-342).
T9 sequence: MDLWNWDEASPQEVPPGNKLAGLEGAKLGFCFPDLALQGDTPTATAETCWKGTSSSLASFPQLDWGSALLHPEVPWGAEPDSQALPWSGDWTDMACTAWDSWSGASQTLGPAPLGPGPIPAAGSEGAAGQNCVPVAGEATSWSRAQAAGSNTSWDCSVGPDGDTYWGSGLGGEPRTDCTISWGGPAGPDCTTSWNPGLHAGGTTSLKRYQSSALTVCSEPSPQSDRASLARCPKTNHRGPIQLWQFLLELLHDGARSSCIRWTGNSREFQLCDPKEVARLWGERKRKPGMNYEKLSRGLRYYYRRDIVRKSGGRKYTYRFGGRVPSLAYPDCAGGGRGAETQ
The settings on record: protein: recombinant; tags: N-terminal GST; dsDNA, one strand shown. The gist of the method: as §1

Experiment [16] deals with T10, ELF3 (Homo sapiens, UniProt P78545 1-371).
T10 sequence: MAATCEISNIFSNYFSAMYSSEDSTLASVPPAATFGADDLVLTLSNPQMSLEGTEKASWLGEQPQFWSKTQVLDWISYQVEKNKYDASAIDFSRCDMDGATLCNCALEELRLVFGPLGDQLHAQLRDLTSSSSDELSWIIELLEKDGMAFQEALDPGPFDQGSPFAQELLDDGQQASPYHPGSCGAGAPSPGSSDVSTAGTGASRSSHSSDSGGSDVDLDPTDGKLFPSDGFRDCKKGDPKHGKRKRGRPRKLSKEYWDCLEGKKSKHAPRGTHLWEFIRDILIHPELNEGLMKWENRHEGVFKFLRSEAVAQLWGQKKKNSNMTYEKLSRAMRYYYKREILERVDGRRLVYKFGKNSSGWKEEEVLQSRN
The settings on record: protein: recombinant; tags: N-terminal GST; dsDNA, one strand shown. In a few lines: as §1

The target of experiment [17] is ETV1 (Homo sapiens, UniProt P50549 1-477). To be noted: protein: recombinant; tags: N-terminal GST; dsDNA, one strand shown. In a few lines: as §1
Chain of ETV1 (P50549 whole entry): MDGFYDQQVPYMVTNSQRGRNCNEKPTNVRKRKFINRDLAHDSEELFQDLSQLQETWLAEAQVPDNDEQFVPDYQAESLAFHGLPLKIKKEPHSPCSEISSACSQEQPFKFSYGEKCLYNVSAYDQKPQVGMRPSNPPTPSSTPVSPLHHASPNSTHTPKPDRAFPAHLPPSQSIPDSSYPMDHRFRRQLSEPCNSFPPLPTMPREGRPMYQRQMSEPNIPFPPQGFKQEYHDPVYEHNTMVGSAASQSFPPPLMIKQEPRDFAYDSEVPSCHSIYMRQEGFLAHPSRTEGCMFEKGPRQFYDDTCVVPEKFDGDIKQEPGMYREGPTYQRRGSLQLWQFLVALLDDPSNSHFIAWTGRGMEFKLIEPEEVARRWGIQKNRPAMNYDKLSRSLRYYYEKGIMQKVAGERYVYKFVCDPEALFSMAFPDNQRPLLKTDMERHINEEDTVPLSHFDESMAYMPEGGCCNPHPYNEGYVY

Chain of ETV5 (P41161 whole entry): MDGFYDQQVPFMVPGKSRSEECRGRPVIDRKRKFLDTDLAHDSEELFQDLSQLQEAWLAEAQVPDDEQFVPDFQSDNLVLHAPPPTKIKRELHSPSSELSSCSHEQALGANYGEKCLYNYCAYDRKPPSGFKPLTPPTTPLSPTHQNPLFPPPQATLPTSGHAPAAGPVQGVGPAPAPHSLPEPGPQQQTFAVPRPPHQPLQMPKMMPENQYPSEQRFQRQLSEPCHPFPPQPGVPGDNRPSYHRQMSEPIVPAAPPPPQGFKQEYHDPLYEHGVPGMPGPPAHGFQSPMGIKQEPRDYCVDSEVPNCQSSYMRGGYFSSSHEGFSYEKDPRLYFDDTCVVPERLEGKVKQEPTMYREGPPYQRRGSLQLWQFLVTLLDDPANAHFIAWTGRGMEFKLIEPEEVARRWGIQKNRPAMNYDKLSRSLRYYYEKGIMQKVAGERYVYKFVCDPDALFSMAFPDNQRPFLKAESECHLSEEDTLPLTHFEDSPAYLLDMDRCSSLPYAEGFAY
Chain of SPIB (Q01892 whole entry): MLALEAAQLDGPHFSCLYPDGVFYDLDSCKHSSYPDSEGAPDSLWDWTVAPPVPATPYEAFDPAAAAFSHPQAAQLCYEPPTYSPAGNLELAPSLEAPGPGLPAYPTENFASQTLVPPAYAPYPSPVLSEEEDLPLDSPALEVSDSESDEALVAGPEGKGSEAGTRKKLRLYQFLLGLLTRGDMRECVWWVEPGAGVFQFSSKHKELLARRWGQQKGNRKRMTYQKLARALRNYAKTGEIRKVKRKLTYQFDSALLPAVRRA
Chain of HSF1 (Q00613 whole entry): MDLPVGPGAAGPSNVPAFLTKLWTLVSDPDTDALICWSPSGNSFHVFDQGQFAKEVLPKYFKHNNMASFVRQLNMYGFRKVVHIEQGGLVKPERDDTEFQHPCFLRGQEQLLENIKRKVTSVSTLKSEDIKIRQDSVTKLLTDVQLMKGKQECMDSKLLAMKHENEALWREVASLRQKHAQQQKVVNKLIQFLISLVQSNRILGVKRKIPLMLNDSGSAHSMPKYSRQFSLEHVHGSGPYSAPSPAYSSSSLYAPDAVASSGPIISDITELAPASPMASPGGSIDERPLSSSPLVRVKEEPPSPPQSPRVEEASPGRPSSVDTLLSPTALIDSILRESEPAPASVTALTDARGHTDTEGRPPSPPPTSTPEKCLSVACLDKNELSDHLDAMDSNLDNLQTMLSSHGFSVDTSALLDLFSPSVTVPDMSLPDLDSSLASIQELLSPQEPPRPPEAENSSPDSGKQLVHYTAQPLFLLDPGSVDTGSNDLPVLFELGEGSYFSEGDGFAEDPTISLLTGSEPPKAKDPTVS
Chain of ELF1 (P32519 whole entry): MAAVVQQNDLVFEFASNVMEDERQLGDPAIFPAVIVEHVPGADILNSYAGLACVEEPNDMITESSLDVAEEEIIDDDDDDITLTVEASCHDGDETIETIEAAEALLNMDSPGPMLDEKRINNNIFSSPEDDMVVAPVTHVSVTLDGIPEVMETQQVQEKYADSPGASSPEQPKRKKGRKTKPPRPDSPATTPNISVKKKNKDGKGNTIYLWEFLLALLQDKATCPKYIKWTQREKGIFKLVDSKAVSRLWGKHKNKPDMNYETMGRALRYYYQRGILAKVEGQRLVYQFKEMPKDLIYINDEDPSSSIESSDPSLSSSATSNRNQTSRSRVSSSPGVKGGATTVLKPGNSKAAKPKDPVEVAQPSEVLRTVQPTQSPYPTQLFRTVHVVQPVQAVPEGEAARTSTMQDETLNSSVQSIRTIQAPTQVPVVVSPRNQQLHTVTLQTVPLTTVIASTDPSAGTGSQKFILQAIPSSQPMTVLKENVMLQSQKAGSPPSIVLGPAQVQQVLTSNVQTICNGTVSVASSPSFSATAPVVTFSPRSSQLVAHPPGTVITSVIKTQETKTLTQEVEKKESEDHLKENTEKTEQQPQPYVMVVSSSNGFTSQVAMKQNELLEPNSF
Chain of ELF4 (Q99607 whole entry): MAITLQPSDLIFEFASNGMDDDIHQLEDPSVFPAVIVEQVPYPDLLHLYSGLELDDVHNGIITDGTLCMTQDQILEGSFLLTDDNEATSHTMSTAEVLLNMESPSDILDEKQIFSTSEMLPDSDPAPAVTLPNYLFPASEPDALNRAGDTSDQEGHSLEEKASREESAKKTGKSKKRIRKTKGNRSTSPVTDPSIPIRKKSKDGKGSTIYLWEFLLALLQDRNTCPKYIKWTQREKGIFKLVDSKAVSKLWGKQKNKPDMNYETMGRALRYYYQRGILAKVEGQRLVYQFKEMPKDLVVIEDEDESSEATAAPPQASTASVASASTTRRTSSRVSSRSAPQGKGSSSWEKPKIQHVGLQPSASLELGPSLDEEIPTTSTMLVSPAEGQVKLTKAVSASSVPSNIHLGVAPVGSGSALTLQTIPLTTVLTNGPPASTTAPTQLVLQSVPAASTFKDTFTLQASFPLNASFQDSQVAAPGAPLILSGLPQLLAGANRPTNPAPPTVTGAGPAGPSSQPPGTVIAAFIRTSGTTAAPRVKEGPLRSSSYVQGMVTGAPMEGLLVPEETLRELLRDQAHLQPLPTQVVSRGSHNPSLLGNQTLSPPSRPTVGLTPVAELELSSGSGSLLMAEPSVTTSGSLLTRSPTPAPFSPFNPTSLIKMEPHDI

Consider ACTCGC, for which the binding signal in experiment [1] was 1.19 fold enrichment (6-mer frequency, TF over GST control); in [2] it was 1.14 fold enrichment (6-mer frequency, TF over GST control); in [3], 1.18 fold enrichment (6-mer frequency, TF over GST control); in [4], 1.09 fold enrichment (6-mer frequency, TF over GST control); in experiment [5] it was 1.13 fold enrichment (6-mer frequency, TF over GST control); in [6], 1.11 fold enrichment (6-mer frequency, TF over GST control). Further, the binding signal is 1.15 fold enrichment (6-mer frequency, TF over GST control) in [7]; 1.12 fold enrichment (6-mer frequency, TF over GST control) in experiment [8]; 1.14 fold enrichment (6-mer frequency, TF over GST control) in experiment [9]; 1.15 fold enrichment (6-mer frequency, TF over GST control) in [10]; 1.1 fold enrichment (6-mer frequency, TF over GST control) in [11]; 1.2 fold enrichment (6-mer frequency, TF over GST control) in [12]. The binding signal is 1.1 fold enrichment (6-mer frequency, TF over GST control) in experiment [13]; 1.14 fold enrichment (6-mer frequency, TF over GST control) in [14]; 1.12 fold enrichment (6-mer frequency, TF over GST control) in experiment [15]; 1.21 fold enrichment (6-mer frequency, TF over GST control) in experiment [16]; 1.15 fold enrichment (6-mer frequency, TF over GST control) in [17].

The values above are taken from article PMC7862700, “An all-to-all approach to the identification of sequence-specific readers for epigenetic DNA modifications on cytosine”.
